Measured values as given in PubChem BioAssay (Tox21).
Unmarked numbers belong to inactive results. Records with an inconclusive call do not appear. A call without a number means that no potency is given here. Activity calls are given as the source filed them. Unless noted, calls come from the whole dose curve; as a rule, active = well fitted curve in the direction sought with a large enough effect in the repeat runs; inconclusive = weak or mixed curves; inactive = no such curve, though single readings can be large; an effect the other way counts as inactive or inconclusive.

Legend:
[1] = qHTS assay to identify small molecule antagonists of the estrogen receptor alpha (ER-alpha) signaling pathway using the BG1 cell line in the presence of 0.1 nM 17-beta-estradiol - cell viability counter screen (AID 1259241); note: nearly all actives have a fitted effect of over 40% in size
Outline: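 VM7Luc4E2, 4,000 cells/well, phenol red-free medium + 10% charcoal-stripped FBS; 24 hr plating; cpd + 0.1 nM E2 final, 22 hr 37C/5% CO2; CellTiter-Fluor 30 min, fluorescence.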

[2] = qHTS assay to identify small molecule antagonists of the androgen receptor (AR) signaling pathway using the MDA cell line in the presence of 0.5 nM R1881 - cell viability counter screen (AID 1259242); note: nearly all actives have a fitted effect of over 45% in size
Outline: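 MDA-kb2 cells (human breast carcinoma, stably carrying MMTV-luciferase reporter) were exposed to compounds with 0.5 nM R1881 (final) for 16 hr at 37C, 0% CO2; viability then read as live-cell protease fluorescence (CellTiter-Fluor, 30 min) in the same wells.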

[3] = target: Androgen receptor (Homo sapiens) (UniProt P10275); test: qHTS assay to identify small molecule antagonists of the androgen receptor (AR) signaling pathway using the MDA cell line in the presence of 0.5 nM R1881 (AID 1259243); note: nearly all actives have a fitted effect of over 50% in size; note: potency is the fitted concentration of half-maximal effect
Outline: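 MDA-kb2 human breast carcinoma cells carrying an MMTV-luciferase reporter (AR- and GR-responsive) were plated, rested 5 hr at 37C, dosed with compounds, then stimulated with 0.5 nM R1881 (final) for 16 hr; luminescence was read after ONE-Glo.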

[4] = target: Estrogen receptor (Homo sapiens) (UniProt P03372); test: qHTS assay to identify small molecule antagonists of the estrogen receptor alpha (ER-alpha) signaling pathway using the BG1 cell line in the presence of 0.1 nM 17-beta-estradiol (AID 1259244); note: nearly all actives have a fitted effect of over 50% in size
Outline: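 VM7Luc4E2 cells (endogenous full-length ER-alpha, stable 4xERE-luciferase) were grown 5 days in phenol red-free medium with charcoal-stripped FBS, then exposed 22 h at 37C to compounds plus 0.1 nM (final) 17beta-estradiol; ONE-Glo luminescence read-out.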

[5] = qHTS assay to identify small molecule HDAC inhibitors (AID 1259364); note: top concentration of the series differs between compounds; nearly all actives have a fitted effect of over 45% in size
Outline: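 Wild-type HCT-116 cells were plated overnight, exposed to compounds for 2 h at 37 °C, then given HDAC-Glo class I/II luminogenic reagent for 30 min at room temperature before luminescence was read.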

[6] = qHTS assay to identify small molecule HDAC inhibitors - cell viability counter screen (AID 1259365); note: series mostly up to about 92 µM; nearly all actives have a fitted effect of over 50% in size
Outline: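 Luminescence from CellTiter-Glo, developed 30min at room temperature, reports viability of wild-type HCT-116 cells treated 2hr with compounds at 37 C and 5% CO2 after overnight plating.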

[7] = qHTS assay to identify small molecule agonists of the sonic hedgehog signaling (Shh) pathway - cell viability counter screen (AID 1259366); note: nearly all actives have a fitted effect of over 50% in size
Outline: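 Cytotoxicity counter screen run in the same wells as the Shh reporter assay. NIH/3T3 cells carrying a Gli1 response element–driven luciferase were treated with DMSO-dissolved compounds for 24hr, and live-cell protease activity was measured with CellTiter-Fluor.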

[8] = qHTS assay to identify small molecule antagonists of the sonic hedgehog signaling (Shh) pathway - cell viability counter screen (AID 1259367); note: nearly all actives have a fitted effect of over 55% in size
Outline: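 After a 4 hr settling period, 3T3 Gli1-Luc cells were treated with DMSO-dissolved chemicals and conditioned medium, kept 24 hr at 37C in 5% CO2, and assayed for viability by CellTiter-Fluor fluorescence following 1 hr reagent incubation.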

[9] = qHTS assay to identify small molecule agonists of the sonic hedgehog signaling (Shh) pathway (AID 1259368; calls by dose curve; note: series mostly up to about 92 µM; nearly all actives have a fitted effect of over 15% in size)
Outline: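 NIH/3T3-derived 3T3Gli1-Luc cells carrying a stably integrated Gli1 response element–firefly luciferase reporter were plated, left 4 hr at 37 C, then given compounds in DMSO for 24 hr. Luminescence was read 30 min after adding luciferase reagent.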

[10] = qHTS assay to identify small molecule antagonists of the sonic hedgehog signaling (Shh) pathway (AID 1259369; calls by dose curve; note: nearly all actives have a fitted effect of over 45% in size)
Outline: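 NIH/3T3-derived 3T3Gli1-Luc cells with stably integrated Gli1-Luc reporter were preincubated 4hr at 37 C, then given compounds in DMSO plus Shh conditioned medium and incubated 24hr. Firefly luciferase luminescence read after 30min reagent at room temperature.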

[11] = target: Estrogen receptor beta (Homo sapiens) (UniProt Q92731); test: qHTS assay to identify small molecule agonists of the estrogen receptor beta (ER-beta) signaling pathway (AID 1259377; active = well fitted activation curve with a large enough effect in the signal ratio in the repeat runs, not every such curve was filed as active; the % refers to the signal ratio)
Outline: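 HEK293T ER-beta-UAS-bla; 2% charcoal-stripped FBS; cells pre-incubated 6 hr, compound 16 hr, 37C/5% CO2; LiveBLAzer B/G FRET substrate 2 h RT; fluorescence intensity read.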

[12] = target: Estrogen receptor beta (Homo sapiens) (UniProt Q92731); test: qHTS assay to identify small molecule antagonists of the estrogen receptor beta (ER-beta) signaling pathway (AID 1259378; active = well fitted inhibition curve with a large enough effect in the signal ratio in the repeat runs, not every such curve was filed as active; the % refers to the signal ratio)
Outline: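 ER-beta-UAS-bla HEK293T (GripTite) cells in 2% charcoal-stripped FBS medium were preincubated 6 hr at 37C, dosed with compound, then stimulated with 1 nM E2 (final) for 16 hr; beta-lactamase reporter read by B/G FRET fluorescence after 2 hr substrate loading.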

[13] = qHTS assay to identify small molecule agonists of the estrogen receptor beta (ER-beta) signaling pathway - cell viability counter screen (AID 1259380); note: nearly all actives have a fitted effect of over 30% in size
Outline: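 ER-beta-UAS-bla HEK293T cells in medium with 2% charcoal-stripped FBS were preincubated 6 hr at 37C, dosed with compound in DMSO for 16 hr, then after the bla read, CellTiter-Glo was added for 30 min at room temperature; luminescence recorded.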

[14] = target: Estrogen receptor (Homo sapiens) (UniProt P03372); test: qHTS assay to identify small molecule agonists of the estrogen receptor alpha (ER-alpha) signaling pathway in the presence of an antagonist (AID 1259383; calls by dose curve; note: top concentration of the series differs between compounds; nearly all actives have a fitted effect of over 15% in size)
Outline: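 VM7Luc4E2 cells (endogenous full-length ER-alpha, 4×ERE-luciferase) were precultured 5 days in phenol red-free medium with 10% charcoal-stripped FBS, given 10.0nM ICI-182,780 (final), then treated with compounds at 15 concentrations for 22hr at 37C; luminescence read with ONE-Glo.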

[15] = qHTS assay to identify small molecule agonists or antagonists of the thyroid stimulating hormone receptor (TSHR) signaling pathway - wild type cell line counter screen (AID 1259384; calls by dose curve)
Outline: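 Wild-type HEK293 cells were plated 18 h at 37 C/5% CO2, pin-dosed with compound plus Ro20-1724 medium, held 30 min at room temperature, then given cAMP-d2 and anti-cAMP-cryptate; fluorescence was read after 1 h. Fifteen concentrations, triplicate.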

[16] = target: Thyrotropin receptor (Homo sapiens) (UniProt P16473); test: qHTS assay to identify small molecule antagonists of the thyroid stimulating hormone receptor (TSHR) signaling pathway (AID 1259385; calls by dose curve; note: nearly all actives have a fitted effect of over 20% in size)
Outline: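 TSHR-HEK293 cells were plated and held 18 h at 37C/5% CO2, then given compound plus Ro20-1724 and stimulated with TSH at 1.5 ng/mL final. After 30 min at room temperature, cAMP was detected with cAMP-d2/anti-cAMP-cryptate (1 h) by fluorescence.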

[17] = qHTS assay to identify small molecule phospholipidosis (PLD) inducers (AID 1259344; active = well fitted curve in the direction sought with a large enough effect; an effect the other way counts as inactive or inconclusive)
Outline: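 HepG2 cells grown on collagen I take up LipidTOX Red while exposed to compound for 24 h; after fixation they are imaged at 20x and pit metrics are extracted.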

[18] = qHTS assay to identify small molecule agonists of the androgen receptor (AR) signaling pathway in the presence of an antagonist - cell viability counter screen (AID 1259379); note: series mostly up to about 92 µM; nearly all actives have a fitted effect of over 25% in size
Outline: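 MDA-kb2 human breast carcinoma cells (stable MMTV-luciferase, AR/GR responsive) were seeded 3,000 cells/well, pre-incubated 5 hr at 37C without CO2, then given 3.0uM nilutamide and compounds at 15 concentrations for 16 hr. Viability was read by CellTiter-Fluor fluorescence.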

[19] = target: Androgen receptor (Homo sapiens) (UniProt P10275); test: qHTS assay to identify small molecule agonists of the androgen receptor (AR) signaling pathway in the presence of an antagonist (AID 1259381; calls by dose curve; note: nearly all actives have a fitted effect of over 15% in size)
Outline: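 MDA-kb2 human breast carcinoma cells carrying an MMTV-luciferase reporter (AR- and GR-responsive) were treated with compounds at 15 concentrations plus 3.0uM final nilutamide for 16hr at 37C without CO2; luminescence was read after ONE-Glo addition.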

[20] = qHTS assay to identify small molecule antagonists of the estrogen receptor beta (ER-beta) signaling pathway - cell viability counter screen (AID 1259382); note: series mostly up to about 92 µM; nearly all actives have a fitted effect of over 55% in size
Outline: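 ER-beta-UAS-bla HEK293T cells (2,000/well, 2% charcoal-stripped FBS) were pre-incubated 6 hr at 37C, then given compound plus 1nM final 17-beta-estradiol for 16 hr. Viability was read in the same wells by CellTiter-Glo luminescence after 30 min at room temperature.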

Sequence of Androgen receptor (Homo sapiens) (P10275 whole entry, looked up): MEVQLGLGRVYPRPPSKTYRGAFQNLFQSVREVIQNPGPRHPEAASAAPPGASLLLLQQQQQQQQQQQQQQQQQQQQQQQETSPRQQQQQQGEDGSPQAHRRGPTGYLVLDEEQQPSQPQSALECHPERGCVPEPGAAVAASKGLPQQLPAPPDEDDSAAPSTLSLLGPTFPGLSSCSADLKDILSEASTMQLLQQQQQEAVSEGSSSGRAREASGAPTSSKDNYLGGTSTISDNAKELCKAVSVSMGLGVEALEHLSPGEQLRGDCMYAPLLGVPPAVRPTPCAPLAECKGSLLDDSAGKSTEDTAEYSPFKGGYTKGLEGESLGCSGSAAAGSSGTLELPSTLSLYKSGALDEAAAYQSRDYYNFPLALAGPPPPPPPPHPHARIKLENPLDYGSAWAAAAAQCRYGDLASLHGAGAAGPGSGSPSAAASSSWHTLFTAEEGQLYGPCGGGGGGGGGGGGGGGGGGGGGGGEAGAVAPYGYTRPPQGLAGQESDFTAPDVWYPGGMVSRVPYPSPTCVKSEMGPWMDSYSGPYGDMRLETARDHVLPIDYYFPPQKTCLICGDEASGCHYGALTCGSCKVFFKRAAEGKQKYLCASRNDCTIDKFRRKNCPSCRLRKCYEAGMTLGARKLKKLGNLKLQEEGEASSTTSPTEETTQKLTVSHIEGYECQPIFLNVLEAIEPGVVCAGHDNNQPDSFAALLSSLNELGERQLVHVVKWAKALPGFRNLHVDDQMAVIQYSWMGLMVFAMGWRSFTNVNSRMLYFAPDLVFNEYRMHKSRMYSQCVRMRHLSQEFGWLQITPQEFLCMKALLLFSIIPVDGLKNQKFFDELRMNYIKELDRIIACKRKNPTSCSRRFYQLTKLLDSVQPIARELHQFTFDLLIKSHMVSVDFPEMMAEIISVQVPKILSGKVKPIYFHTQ
Sequence of Estrogen receptor (Homo sapiens) (P03372 whole entry, looked up): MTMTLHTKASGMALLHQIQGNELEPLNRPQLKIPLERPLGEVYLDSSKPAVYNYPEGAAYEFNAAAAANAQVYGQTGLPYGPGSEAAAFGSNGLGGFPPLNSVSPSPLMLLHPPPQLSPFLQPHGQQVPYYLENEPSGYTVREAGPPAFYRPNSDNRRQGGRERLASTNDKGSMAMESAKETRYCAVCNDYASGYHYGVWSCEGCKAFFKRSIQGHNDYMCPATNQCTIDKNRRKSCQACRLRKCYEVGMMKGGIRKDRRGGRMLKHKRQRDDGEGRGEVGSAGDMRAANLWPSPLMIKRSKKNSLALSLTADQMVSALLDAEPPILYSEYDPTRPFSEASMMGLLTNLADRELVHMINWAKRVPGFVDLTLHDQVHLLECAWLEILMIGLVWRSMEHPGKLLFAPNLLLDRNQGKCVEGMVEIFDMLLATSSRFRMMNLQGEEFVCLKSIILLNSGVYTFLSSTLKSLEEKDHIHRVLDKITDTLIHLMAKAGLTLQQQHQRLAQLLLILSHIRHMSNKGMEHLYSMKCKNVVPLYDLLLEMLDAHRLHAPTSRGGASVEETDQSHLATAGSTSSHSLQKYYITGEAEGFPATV
Sequence of Estrogen receptor beta (Homo sapiens) (Q92731 whole entry, looked up): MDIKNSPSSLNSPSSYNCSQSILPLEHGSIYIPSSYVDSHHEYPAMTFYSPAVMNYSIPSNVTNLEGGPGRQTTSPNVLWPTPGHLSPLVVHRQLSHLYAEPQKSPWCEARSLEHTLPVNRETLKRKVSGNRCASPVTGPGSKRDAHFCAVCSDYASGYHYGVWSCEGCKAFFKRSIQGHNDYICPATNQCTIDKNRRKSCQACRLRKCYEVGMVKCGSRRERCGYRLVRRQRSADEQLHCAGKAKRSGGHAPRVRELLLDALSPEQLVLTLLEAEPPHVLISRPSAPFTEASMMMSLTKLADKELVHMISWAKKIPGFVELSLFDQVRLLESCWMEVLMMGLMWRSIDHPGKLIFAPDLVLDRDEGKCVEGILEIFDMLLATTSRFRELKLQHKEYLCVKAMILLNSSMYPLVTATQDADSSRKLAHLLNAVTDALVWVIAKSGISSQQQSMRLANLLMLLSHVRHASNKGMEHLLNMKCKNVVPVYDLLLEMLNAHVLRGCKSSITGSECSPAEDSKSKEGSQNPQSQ
Sequence of Thyrotropin receptor (Homo sapiens) (P16473 whole entry, looked up): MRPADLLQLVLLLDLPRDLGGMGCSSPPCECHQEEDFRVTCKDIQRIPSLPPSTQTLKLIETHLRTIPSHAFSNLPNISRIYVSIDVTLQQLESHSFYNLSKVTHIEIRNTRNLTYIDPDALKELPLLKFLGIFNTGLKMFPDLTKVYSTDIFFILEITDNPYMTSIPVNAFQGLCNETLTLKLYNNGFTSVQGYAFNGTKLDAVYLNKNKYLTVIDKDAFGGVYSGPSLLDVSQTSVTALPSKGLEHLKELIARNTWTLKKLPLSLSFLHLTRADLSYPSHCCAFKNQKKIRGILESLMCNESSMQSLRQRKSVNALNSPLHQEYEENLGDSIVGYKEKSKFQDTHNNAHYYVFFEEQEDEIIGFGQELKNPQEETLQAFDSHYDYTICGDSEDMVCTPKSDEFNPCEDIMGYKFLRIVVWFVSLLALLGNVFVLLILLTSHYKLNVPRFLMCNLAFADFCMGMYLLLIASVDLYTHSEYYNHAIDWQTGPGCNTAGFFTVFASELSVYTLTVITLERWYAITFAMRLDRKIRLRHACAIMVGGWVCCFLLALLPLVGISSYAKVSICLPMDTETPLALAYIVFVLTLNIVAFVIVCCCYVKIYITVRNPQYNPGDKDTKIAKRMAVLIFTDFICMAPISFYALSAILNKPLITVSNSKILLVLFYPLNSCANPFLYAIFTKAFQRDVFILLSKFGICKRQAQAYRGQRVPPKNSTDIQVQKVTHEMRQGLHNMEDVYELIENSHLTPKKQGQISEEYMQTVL

| Compound | Potency [1] | outcome [2] | Potency [3] | Potency [4] | Potency [5] | outcome [6] | Potency [7] | Potency [8] | outcome [9] | Potency [10] | Potency [11] | outcome [12] | Potency [13] | outcome [14] | outcome [15] | outcome [16] | outcome [17] | Potency [18] | Potency [19] | outcome [20] |
| --- | --- | --- | --- | --- | --- | --- | --- | --- | --- | --- | --- | --- | --- | --- | --- | --- | --- | --- | --- | --- |
| COCCOCCOCCOCCO | inactive | inactive | inactive | inactive | inactive | inactive | inactive | inactive | inactive | inactive | inactive | inactive | inactive | inactive | inactive | inactive |  |  |  |  |
| NC(CO)C(=O)NNCc1ccc(O)c(O)c1O (stereo not drawn) | inactive | inactive | inactive | inactive | inactive | inactive |  | inactive | inactive | inactive |  |  | inactive | inactive | inactive |  | inactive | inactive |  |  |
| O=C(OCC(COC(=O)c1cccnc1)(COC(=O)c1cccnc1)COC(=O)c1cccnc1)c1cccnc1 | inactive | inactive | inactive | inactive | inactive | inactive | inactive | inactive | inactive | inactive | inactive |  | inactive | inactive | inactive |  | inactive |  |  |  |
| CCCCCCCCCC(C)=O | inactive | inactive | inactive | inactive | inactive | inactive | inactive | inactive | inactive | inactive | inactive | inactive | inactive | inactive | inactive | inactive |  | inactive | inactive | inactive |
| CC(CO)c1ccccc1 (stereo not drawn) | inactive | inactive | inactive | inactive | inactive | inactive | inactive | inactive | inactive | inactive |  | inactive | inactive | inactive | inactive | inactive |  | inactive |  | inactive |
| CCOC(=O)c1ncn2c1CN(C)C(=O)c1cc(F)ccc1-2 | inactive | inactive | inactive | inactive | inactive | inactive | inactive |  | inactive | inactive |  |  | inactive | inactive | inactive | inactive | inactive | inactive | inactive | inactive |
| C=CCCCCCCCCCCCC | inactive | inactive | inactive |  | inactive | inactive | inactive |  | inactive | inactive | inactive | inactive | inactive |  | inactive | inactive |  | inactive | inactive | inactive |
| BrCc1cccc(Oc2ccccc2)c1 | inactive | inactive | 54.5 µM (active) |  | inactive | inactive | inactive | inactive | inactive | inactive |  | inactive | inactive |  | inactive | inactive |  |  | inactive | inactive |
| COc1ccc(-c2cc(=O)c3c(O)cc(O[C@@H]4O[C@H](CO[C@@H]5O[C@@H](C)[C@H](O)[C@@H](O)[C@H]5O)[C@@H](O)[C@H](O)[C@H]4O)cc3o2)cc1O | inactive | inactive |  | inactive | inactive | inactive | inactive | inactive | inactive | inactive | inactive | inactive | inactive | inactive |  |  | inactive | inactive |  | inactive |
| C=COCCOCCOCCOC=C | inactive | inactive | inactive |  | inactive | inactive | inactive | inactive | inactive | inactive | inactive | inactive | inactive |  | inactive | inactive |  | inactive |  | inactive |
| C[C@@H](O)[C@H]1C(=O)N2C(C(=O)O)=C(SCCN=CN)C[C@H]12 | inactive | inactive |  | inactive | inactive | inactive | inactive | inactive | inactive | inactive | inactive | inactive | inactive | inactive | inactive | inactive | inactive | inactive |  | inactive |
| C=C(C)C(=O)OCCN(CC)CC | inactive | inactive | inactive |  | inactive | inactive | inactive | inactive | inactive | inactive |  |  | inactive |  | inactive | inactive |  | inactive | inactive | inactive |
| CC(C)C(=O)OCc1cccc(OC(=O)[C@@H]2N3C(=O)[C@@H](NC(=O)Cc4ccccc4)[C@H]3SC2(C)C)c1 | inactive | inactive | inactive | inactive | inactive |  | inactive | inactive | inactive | inactive | inactive | inactive | inactive | inactive | inactive | inactive |  | inactive |  | inactive |
| COc1ccc(OC)c(Cl)c1 | inactive | inactive | inactive |  | inactive | inactive | inactive | inactive | inactive | inactive | inactive | inactive | inactive |  | inactive | inactive |  | inactive | inactive | inactive |
| COCCc1ccc(OCC2CO2)cc1 (stereo not drawn) | inactive | inactive | inactive | inactive | inactive | inactive | inactive |  | inactive | inactive | inactive | inactive | inactive | inactive | inactive | inactive |  | inactive |  | inactive |
| CCOC(=O)[C@H](CCc1ccccc1)N[C@@H](C)C(=O)N1C(=O)N(C)C[C@H]1C(=O)O | inactive | inactive |  | inactive | inactive | inactive | inactive | inactive | inactive | inactive | inactive | inactive | inactive | inactive | inactive | inactive | inactive | inactive |  | inactive |
